# Results reported in the supplement of paper PMC3334620.
# The full ranking holds about 33,000 sequences; the median of “E-score (-0.5 to 0.5)” is about -0.0014, and the highest 2% start at about 0.25. The sample as a whole holds a higher share of the highest values than the screen did.
# Target: T1, Cad1 (UniProt P24813)
# T1 sequence: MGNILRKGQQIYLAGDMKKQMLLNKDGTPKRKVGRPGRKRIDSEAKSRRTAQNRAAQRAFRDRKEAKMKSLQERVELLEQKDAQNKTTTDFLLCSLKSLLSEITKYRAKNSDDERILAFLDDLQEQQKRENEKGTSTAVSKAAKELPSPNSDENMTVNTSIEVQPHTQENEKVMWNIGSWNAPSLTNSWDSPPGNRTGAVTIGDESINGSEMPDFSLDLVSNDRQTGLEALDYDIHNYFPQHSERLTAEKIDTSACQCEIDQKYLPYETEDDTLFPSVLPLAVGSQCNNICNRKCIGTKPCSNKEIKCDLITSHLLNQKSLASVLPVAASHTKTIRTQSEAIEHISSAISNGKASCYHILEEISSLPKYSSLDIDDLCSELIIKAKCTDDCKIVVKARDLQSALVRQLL
# Test: PBM E-score (8-mer binding enrichment) (E-score (-0.5 to 0.5)); higher = stronger / more preferred TF binding
# Conditions: protein concentration: 100 nM; construct: GST-full length
# Method in brief: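 E-scores (a modified Wilcoxon-Mann-Whitney statistic) were assigned by the Universal PBM Analysis Suite to every ungapped eight-base word pooled with its reverse complement. The input came from universal all-10-mer Agilent arrays made double-stranded by primer extension and probed with GST-tagged yeast transcription factors at about 100-200 nM. Fluorescent anti-GST detected bound protein, and masliner normalised the scans.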
row,Sequence,PBM E-score
1,GTGCTCTA,-0.119
2,ACTACTAT,0.253
3,CGATCCGC,0.163
4,TAAAAGAA,0.0891
5,CCGCTTAC,0.184
6,ACAAACAA,0.176
7,ACATTGGT,0.0584
8,CGAAGAGA,0.106
9,ACTAATTC,0.306
10,AGGTACCC,-0.138
11,TCAGAGAA,-0.0244
12,CTTTCAGA,0.0705
13,ATATCATA,0.166
14,GATAACTA,0.1
15,AAGCACAT,0.254
16,AGCGGCTC,-0.0559
17,AACCGCGA,0.287
18,ATATATAA,0.32
19,AATATCGT,0.272
20,CATTACTC,0.0943
21,GATCCTAC,0.00192
22,AAGATTAG,0.144
23,GGCGCTAC,-0.214
24,GATCCGTA,-0.0959
25,CCTGACTC,-0.139
26,AATTACAT,0.354

row,Sequence,PBM E-score
1,GCTGACCA,0.252
2,AGCTATTC,-0.215
3,CCGGTCCG,-0.104
4,CTATACTA,0.0535
5,AAATGATA,0.214
6,AGCGGGCC,-0.0503
7,AGTGATTA,0.287
8,CGGAGTAA,0.109
9,CTTAATAC,-0.0147
10,GCATAGAA,0.0802
11,TTATTCAA,0.252
12,GGCATAAC,0.0911
13,TAATCTCA,0.0993
14,CCAATTGG,0.263
15,ATCGGTAG,0.0904
16,ACTAAAAA,0.107
17,AAAATATA,0.208
18,TATTATAA,0.185
19,AACCGCTT,0.0439
20,ATGTCGAA,-0.00122
21,GATATTAA,0.187
22,TGCTCCAA,0.0768
23,AATATTGC,0.294
24,CGGGTGGA,-0.0447
25,CTGCTTAA,0.0117
26,CTAGCCCA,-0.145

row,Sequence,PBM E-score
1,AACGGGAA,0.00234
2,GGCGTTAC,-0.0303
3,ACGTAATC,0.286
4,ATGTGACA,0.281
5,AAGTCATG,0.0989
6,CAATATAA,0.283
7,AGTATATA,0.285
8,CAACATGA,0.144
9,CCAAGACC,-0.0342
10,GAAAATTA,0.13
11,GCGATCGC,0.241
12,ACCAATAC,-0.106
13,GTATTCAA,0.14
14,CTCGCGAG,0.279
15,CAGACAAC,0.0003
16,ATCCGGGG,-0.0124
17,GTTCATGA,0.262
18,GCGAAATA,-0.0552
19,AGTGGCGG,-0.014
20,ATTCATCA,0.132
21,AGTATTAG,0.299
22,CTTTATAA,0.101
23,AAAATTAT,0.285
24,AGCTTGAG,-0.123
25,GATTACAC,0.156
26,ACGGATCC,-0.0362

row,Sequence,PBM E-score
1,AATAGCGA,0.214
2,GACCAAGC,0.0511
3,AATTTTAA,0.249
4,GTCACTTA,0.151
5,AATAATAT,0.208
6,CGCGCGCC,0.254
7,GACTACGA,-0.0382
8,AGTCCAGC,-0.112
9,TCTAATAA,0.0758
10,GCACCAAA,-0.0001
11,TACTGCGA,0.0327
12,CATAGCGG,-0.142
13,CTAACGGA,0.294
14,ACCGATTA,0.123
15,ATCAATTC,-0.026
16,AAGAAGTA,0.12
17,AACCGGTA,-0.0764
18,CCCACACA,0.00769
19,ATATTAAA,0.385
20,CGTTGGAC,-0.137
21,ATCAATTA,0.255
22,GCTTTGCC,-0.183
23,AGCGCGAA,0.21
24,AATATAAG,0.297
25,ATATAATC,0.0826
26,ACTCGTAG,-0.103

row,Sequence,PBM E-score
1,ACTATAGT,0.293
2,AATTTCCG,0.24
3,GTTATAAA,0.184
4,ATAGTGTA,0.0723
5,CGATCCCG,-0.265
6,CCAGGAAG,-0.131
7,CCCGGGTC,-0.242
8,ATCTCGCC,-0.0589
9,CGGCTAAA,-0.0162
10,CGCTGACC,0.117
11,AACCAATC,0.0878
12,AGTAAGGG,0.0236
13,AATCGGAT,0.283
14,ATTAATGA,0.306
15,AATCAGCA,0.258
16,CTATTTGC,-0.0458
17,GATATTAC,0.293
18,GAGGTGGC,-0.149
19,AGCGCTAT,0.278
20,CCAAATAA,0.15
21,ATTGATTG,0.133
22,CATTTATA,0.021
23,GGGAAGAC,-0.154
24,GTAGGAGA,-0.124
25,GAACAACA,-0.043
26,ATTTTATA,0.221

row,Sequence,PBM E-score
1,GGCTTACA,0.229
2,CTAGCTTC,0.0393
3,GTGTAATA,0.194
4,ATCGTTAC,0.0243
5,CACAGTAA,0.291
6,AAATCGTG,0.263
7,AAGCGCGC,0.276
8,AATTCGTC,0.274
9,CCTAATTA,0.156
10,GCGCCCAA,0.143
11,ACCAAAAC,-0.0311
12,AACCTTGG,-0.168
13,CTTACGTA,0.328
14,ACCCGCAC,0.0284
15,TGGCGCCA,0.198
16,ACCGTGTA,0.00454
17,ATTGCGCA,0.103
18,AAACGATA,0.128
19,GACGTTAA,0.245
20,ATTGAGTC,0.0114
21,GCTAATCA,0.215
22,CCGTAATA,0.113
23,CGTGATGA,0.0624
24,AGTAACAA,0.082
25,GACGGAGA,0.038
26,AGTTGAGA,-0.0203

row,Sequence,PBM E-score
1,AACCCCAA,0.113
2,CCCTCGAC,-0.0126
3,ATTTTTAG,0.0211
4,CAATTACA,0.241
5,AATTAGGA,0.0377
6,CAACACTA,0.19
7,AATGCATA,0.0741
8,AATTACTA,0.32
9,GAACACTA,0.0513
10,AAAAATTG,-0.134
11,AAATTACT,0.314
12,GACAAAGC,0.06
13,AGCTCGAA,0.151
14,GGTATCCA,0.135
15,ACTAAAAT,0.255
16,CAATTTAA,0.156
17,GCTGGGCC,-0.297
18,GTGTTAAC,0.168
19,TATAATAA,0.278
20,TCCGCGAA,0.202
21,TCGCGTAA,0.19
22,GGTCCGAA,0.143
23,ATATCAAG,0.251
24,AATTGGTC,0.0715
25,ACATTCCG,0.05
26,CCAAAAAC,0.116

row,Sequence,PBM E-score
1,AGTAATAG,0.16
2,ATGATTAG,0.094
3,AGGATAGA,-0.0415
4,CCTAGATA,-0.0467
5,AGTATATC,0.0175
6,CTTTGTAC,0.0743
7,CTCGTAAA,0.0173
8,CTCCATGA,0.0675
9,CAATAATA,0.208
10,ATTACAGA,0.152
11,CGTAAACA,0.256
12,GATAGACA,-0.0074
13,AAATCGTA,-0.0277
14,GCGCATCC,-0.0757
15,CATATAAA,0.0106
16,AGCTACTA,0.0659
17,CCGTTAAC,0.0965
18,GTTAGTTA,0.155
19,AACGCTCA,-0.0578
20,CTATCTTA,0.0111
21,GAGGCTTA,-0.0175
22,CGCACTTC,-0.184
23,AAGAATGC,0.0333
24,AGTGTGGG,-0.0209
25,CATACTGA,0.103
26,AGCGCGAG,0.0178

row,Sequence,PBM E-score
1,ATGACAAC,0.183
2,GTTGCTTA,0.261
3,CTTAAGCC,0.00617
4,AGAACAGC,0.00791
5,AGCATATC,0.025
6,CAAGCAAA,0.0203
7,ATTGTCAC,0.0726
8,TAGTATCA,0.265
9,AGCGATTC,-0.021
10,GTCGAAGA,-0.0249
11,CTATTAGA,-0.057
12,AGCGAAAA,-0.0296
13,AGTACACA,0.0961
14,AGAATTAT,0.191
15,GCGCATTA,0.265
16,AAATTACA,0.191
17,ACGCGCGA,0.139
18,CCATCATA,-0.27
19,GAATCAAC,0.264
20,ACGGCGCG,0.322
21,GACCGGGC,-0.104
